The supplement of paper PMC10981050
Several values for one entry are separate records, joined by “and”; a condition that tells them apart may be missing. Equal values may be shown once. Where a name gives a salt, the structure may show the parent alone.

Columns and labels:
Test in all cases: cell viability relative to vehicle control; higher = less cytotoxic
Details in all cases: 10 µM
K562 = system: K562
How it was run: (§1)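 CRISPR-edited SRSF2 P95 mutant and isogenic wild-type clones of four leukaemia lines were screened against Selleck bioactive, kinase and epigenetic probe libraries, with identity-inconsistent compounds removed. Compounds were acoustically dispensed into 384-well plates at a single 10 µM dose, with 2000 cells in 50 µL medium per well. After 48 h, supernatant was removed and CellTiter-Glo luminescence was read. Viability was expressed as percent of the on-plate DMSO vehicle control, analysed in Genedata Screener.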

MARIMO = system: MARIMO
How it was run: as §1

MOLM14 = system: MOLM14
How it was run: as §1

OCI-AML2 = system: OCI-AML2
How it was run: as §1

| Structure (SMILES) | cell viability (K562; SRSF2 genotype: SRSF2 P95H/wt) | cell viability (K562; SRSF2 genotype: SRSF2 wt/wt) | cell viability (MARIMO; SRSF2 genotype: SRSF2 P95H/wt) | cell viability (MARIMO; SRSF2 genotype: SRSF2 wt/wt) | cell viability (MOLM14; SRSF2 genotype: SRSF2 P95H/wt) | cell viability (MOLM14; SRSF2 genotype: SRSF2 wt/wt) | cell viability (OCI-AML2; SRSF2 genotype: P95H/wt) | cell viability (OCI-AML2; SRSF2 genotype: wt/wt) |
| --- | --- | --- | --- | --- | --- | --- | --- | --- |
| Nc1ncccc1-c1nc2ccc(-c3ccccc3)nc2n1-c1ccc(C2(N)CCC2)cc1 [Miransertib (ARQ 092)HCl] | 35.5% and 48% | 30.4% | 75.3% | 72.4% | 39.3% | 48.1% | 33% | 49.2% |
| Nc1ncnc2n[nH]c(Nc3ccc(F)cc3)c12 | 86.7% and 96.4% | 82.6% | 70% | 67.5% | 69.2% | 71.8% | 65.5% | 63.8% |
| COC1=C2C[C@@H](C)C[C@H](OC)[C@H](O)[C@@H](C)/C=C(\C)[C@H](OC(N)=O)[C@@H](OC)/C=C\C=C(/C)C(=O)NC(=CC1=O)C2=O [Geldanamycin] | 15.4% and 22.8% | 24.4% | 26.4% | 19.1% | 1.24% | 1.11% | 1.59% | 10.6% |
| COc1ccc(NC(=O)c2ccc(C(=N)N(C)C)cc2)c(C(=O)Nc2ccc(Cl)cn2)c1 [Betrixaban maleate] | 96.1% and 95.9% | 89.5% | 86.5% | 89.9% | 99.9% | 102% | 81.3% | 76.5% |
| O=C(Nc1ccc(OC(F)(F)F)cc1)c1sccc1NCc1ccnc2ccccc12 | 44.9% and 48.7% | 43.4% | 49.2% | 42.3% | 39% | 29.1% | 24% | 27.2% |
| CCCCN1CCCCC1C(=O)Nc1c(C)cccc1C (stereo unspecified) [Bupivacaine hydrochloride (Marcain)] | 92% and 102% | 98.8% | 97.7% | 103% | 98.5% | 102% | 100% | 104% |
| CCC(=O)O[C@]1(C(=O)CCl)[C@@H](C)C[C@H]2[C@@H]3C[C@H](F)C4=CC(=O)C=C[C@]4(C)[C@@]3(F)[C@@H](O)C[C@@]21C [Halobetasol Propionate] | 92.5% and 97.2% | 89% | 101% | 98.1% | 76.3% | 85.8% | 99.3% | 105% |
| OCCOCCN1CCN(C(c2ccccc2)c2ccc(Cl)cc2)CC1 (stereo unspecified) [Hydroxyzine pamoate] | 88.7% and 98% | 100% | 79.8% | 91.8% | 79.9% | 96.4% | 87.9% | 94.6% |
| CC(=O)OC1CCC2C3CCc4cc(O)ccc4C3CCC12C (stereo unspecified) | 96.5% and 85% | 90.6% | 85.8% | 98.9% | 96.9% | 96.2% | 87.7% | 96.1% |
| CCC[C@H](NC(=O)/C(C#N)=C/c1cccc(Br)n1)c1ccccc1 [Degrasyn (WP1130)] | 11.2% and 17.4% | 9.59% | 2.97% | 1.3% | 0.32% | 0.25% | 0.67% | 0.8% |
| COc1ccc(-n2c(C)c([N+](=O)[O-])c3ccc(O)cc32)cc1 | 97.5% and 95.4% | 94% | 99.2% | 108% | 93.6% | 98.2% | 73.1% | 80.2% |
| Cc1[nH]c(/C=C2\C(=O)Nc3ccc(S(=O)(=O)N(C)c4cccc(Cl)c4)cc32)c(C)c1C(=O)N1CCN(C)CC1 | 62.4% and 64.8% | 80.7% | 50.9% | 53.2% | 0.26% | 64.6% | 0.09% | 0.12% |
| O=C(O)COc1ccc(Br)cc1C=C1SC(=S)N(Cc2cccnc2)C1=O [Skp2 inhibitor C1 (SKPin C1)] | 34.9% and 35.5% | 35.5% | 18.9% | 18.6% | 5.39% | 2.44% | 3.65% | 9.12% |
| COc1cc(NC(=O)c2ccc(-c3ccc(Cl)cc3)o2)cc(OC)c1 | 105% and 102% | 103% | 99% | 105% | 113% | 115% | 97.4% | 92.8% |
| COc1cc2c(cc1OC)CN(CCc1ccc(NC(=O)c3cc(OC)c(OC)cc3NC(=O)c3cnc4ccccc4c3)cc1)CC2 [Tariquidar] | 94.6% and 105% | 96.9% | 95.3% | 105% | 93.5% | 95.7% | 96.4% | 100% |
| CCN(CC)CCNC(=O)c1c(C)[nH]c(/C=C2\C(=O)Nc3ccc(-c4csc(-c5ccccc5)n4)cc32)c1C [Amcasertib (BBI503)] | 0.84% and 1.26% | 0.76% | 66.4% | 43.4% | 4.21% | 8.87% | 4.03% | 26% |
| COc1cc(NS(=O)(=O)c2ccc(N)cc2)nc(OC)n1 [Sulphadimethoxine] | 95.8% and 87.4% | 95.9% | 91.3% | 98% | 96.7% | 91.5% | 90.4% | 91.4% |
| CC(ONC(=O)c1cc(C(F)(F)F)cc(C(F)(F)F)c1)C(=O)Nc1ccc(Cl)cc1 (stereo unspecified) | 78.9% and 81% | 78.8% | 95.5% | 102% | 88.7% | 93.2% | 82% | 90.7% |
| CCCCC(C=O)NC(=O)C(CC(C)C)NC(=O)C(CC(C)C)NC(C)=O (stereo unspecified) | 1.41% and 2.62% | 1.86% | 1.3% | 1.7% | 0.23% | 0.15% | 0.23% | 1.17% |
| COC(=O)Nc1ccc(-c2nc(N3CCOCC3)c3cnn(C4CCN(C(=O)OC)CC4)c3n2)cc1 | 43.8% and 55.5% | 48.8% | 53.5% | 52% | 40.9% | 34.3% | 33.9% | 32.9% |
| CS(=O)(=O)c1ccc(C2=C(c3ccccc3)C(=O)OC2)cc1 [Rofecoxib (Vioxx)] | 98.7% and 95.2% | 93.5% | 98.6% | 104% | 94.7% | 101% | 87.8% | 98.8% |

| Structure (SMILES) | cell viability (K562; SRSF2 genotype: SRSF2 P95H/wt) | cell viability (K562; SRSF2 genotype: SRSF2 wt/wt) | cell viability (MARIMO; SRSF2 genotype: SRSF2 P95H/wt) | cell viability (MARIMO; SRSF2 genotype: SRSF2 wt/wt) | cell viability (MOLM14; SRSF2 genotype: SRSF2 P95H/wt) | cell viability (MOLM14; SRSF2 genotype: SRSF2 wt/wt) | cell viability (OCI-AML2; SRSF2 genotype: P95H/wt) | cell viability (OCI-AML2; SRSF2 genotype: wt/wt) |
| --- | --- | --- | --- | --- | --- | --- | --- | --- |
| C[C@H](CCC(=O)O)[C@H]1CC[C@H]2[C@@H]3[C@H](O)C[C@@H]4C[C@H](O)CC[C@]4(C)[C@H]3C[C@H](O)[C@]12C [Sodium cholate] | 103% and 101% | 94.5% | 88.2% | 96.6% | 89.8% | 93.4% | 88% | 96.5% |
| C/C(=C\CO)CCC[C@H](C)CCC[C@H](C)CCCC(C)C [Phytol] | 97% and 93.1% | 96% | 89.1% | 103% | 85.5% | 92.6% | 80.5% | 82.6% |
| CO[C@@]12[C@H](COC(N)=O)C3=C(C(=O)C(C)=C(N)C3=O)N1C[C@@H]1N[C@@H]12 [Mitomycin C] | 17.1% and 28% | 21% | 5.24% | 2.95% | 0.73% | 0.37% | 0.41% | 0.98% |
| CN(C)C(=O)CCSC(SCCC(=O)O)c1cccc(/C=C/c2ccc3ccc(Cl)cc3n2)c1 (stereo unspecified) | 102% and 103% | 98.5% | 110% | 111% | 108% | 107% | 101% | 103% |
| CC(C)[C@H](C(=O)Nc1ccc(C(=O)NO)cc1)c1ccccc1 | 1.61% and 11.3% | 3.69% | 5.31% | 12.1% | 0.73% | 0.52% | 2.49% | 4.03% |
| CS(=O)(=O)CCNCc1ccc(-c2ccc3ncnc(Nc4ccc(OCc5cccc(F)c5)c(Cl)c4)c3c2)o1 | 54.6% and 37% | 56.7% | 88.7% | 90.3% | 86.2% | 60.6% | 65% | 59.5% |
| Cc1oc2nc3c(c(NC(=O)CN4CCCC4=O)c2c1C)CCCC3 [Coluracetam] | 95.4% and 96.3% | 105% | 93.7% | 104% | 103% | 103% | 94.9% | 99.4% |
| C/C=C(/C)C(=O)O[C@@H]1[C@H](OC(C)=O)c2c(ccc3ccc(=O)oc23)OC1(C)C [Praeruptorin A] | 96.7% and 95.2% | 100% | 89.8% | 101% | 89% | 94.8% | 97.4% | 104% |
| O=c1cc(-c2ccccc2)oc2cc(O)c(O)c(O)c12 [Baicalein] | 81.4% and 80% | 80.5% | 88.2% | 83.8% | 74.8% | 85.2% | 91.2% | 82.6% |
| Cc1cc(CS(=O)(=O)c2ccccc2)cc(OCc2ccc(CN3CCC[C@@H]3CO)cc2)c1 | 98.9% and 101% | 95.6% | 98.9% | 103% | 96.5% | 104% | 98.7% | 92.6% |
| OC[C@H]1O[C@H](OC[C@H]2O[C@H](O[C@]3(CO)O[C@H](CO)[C@@H](O)[C@@H]3O)[C@H](O)[C@@H](O)[C@@H]2O)[C@H](O)[C@@H](O)[C@H]1O [D-(+)-Raffinose pentahydrate] | 114% and 103% | 118% | 104% | 103% | 112% | 113% | 104% | 103% |
| COc1cccc(C(N)=O)c1 [3-Methoxybenzamide] | 106% and 99.6% | 111% | 104% | 102% | 103% | 107% | 101% | 115% |
| CC(C)CCCC(C)C1CCC2C3CCC4CC(O)CCC4(C)C3CCC12C (stereo unspecified) [Dihydrocholesterol] | 93% and 100% | 92.6% | 95.2% | 97.3% | 90.2% | 97.6% | 98.3% | 97.6% |
| CC(C)(C)c1cc(O)ccc1O | 99.8% and 100% | 93.8% | 21.6% | 0.51% | 48% | 54.4% | 37.9% | 29.7% |
| Cn1cc(C2=C(c3cccc(N)c3)C(=O)NC2=O)c2ccccc21 | 51.4% and 36.7% | 58.5% | 65.4% | 86% | 59.8% | 72.1% | 78.8% | 101% |
| CC(NC(=O)Cc1cc(F)cc(F)c1)C(=O)NC1C(=O)N(C)c2ccccc2-c2ccccc21 (stereo unspecified) | 101% and 102% | 108% | 99.7% | 94.5% | 105% | 104% | 105% | 107% |
| CC(C)N(CC[C@H](c1ccccc1)c1cc(CO)ccc1O)C(C)C | 89.7% and 94% | 98.4% | 88.3% | 90.7% | 93.3% | 97.9% | 93.5% | 90.9% |
| NC(=O)c1ncn([C@@H]2O[C@H](CO)[C@@H](O)[C@H]2O)c1N [AICAR (Acadesine)] | 109% and 107% | 109% | 101% | 110% | 107% | 118% | 93.1% | 105% |
| O=S(=O)(O)CCS [Mesna (Uromitexan, Mesnex)] | 107% and 96% | 103% | 94.2% | 110% | 104% | 100% | 92% | 104% |
| Cc1cc(C(O)=C2C(=O)C(=O)N(CCCN3CCOCC3)C2c2ccncc2)ccc1OCc1ccccc1 (stereo unspecified) | 96.1% and 98.6% | 102% | 93.9% | 92.6% | 107% | 96.5% | 103% | 94.2% |
| CN(C)CCNC(=O)c1cccn2c(=O)c3cc4ccccc4cc3nc12 | 32.5% and 33.8% | 30.8% | 35% | 26.6% | 0.3% | 0.24% | 0.28% | 1.23% |
